Among the data in PubChem BioAssay AID628 (Vanderbilt High Throughput Screening Facility, 2007) are B-score values, retold here.

Out of some 64,000 compounds screened, about 2,200 (3.4%) were called active.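 How the source made its calls: active means calcium fluorescence response, raw or row-and-column corrected B-score, differing from the plate sample mean either way at a set confidence level, mostly lower; inactive means the rest.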 Only a selection was taken, and actives are over-represented in it overall.

Sequence of Muscarinic acetylcholine receptor M1 (Rattus norvegicus) (P08482 whole entry, looked up): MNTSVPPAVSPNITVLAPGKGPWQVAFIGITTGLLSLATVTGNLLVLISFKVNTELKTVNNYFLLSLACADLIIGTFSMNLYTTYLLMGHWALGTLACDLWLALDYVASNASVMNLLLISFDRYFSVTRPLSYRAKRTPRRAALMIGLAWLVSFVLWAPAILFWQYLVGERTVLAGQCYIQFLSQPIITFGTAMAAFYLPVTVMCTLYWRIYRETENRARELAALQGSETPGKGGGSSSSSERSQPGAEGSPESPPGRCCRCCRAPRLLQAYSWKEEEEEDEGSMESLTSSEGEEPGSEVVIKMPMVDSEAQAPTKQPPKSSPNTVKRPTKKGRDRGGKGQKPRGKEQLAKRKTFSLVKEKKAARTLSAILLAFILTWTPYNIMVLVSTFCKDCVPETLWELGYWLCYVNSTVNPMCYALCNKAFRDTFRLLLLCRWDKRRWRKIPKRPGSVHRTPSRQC

This assay has as its target Muscarinic acetylcholine receptor M1 (Rattus norvegicus) (UniProt P08482). Nature of the assay: antagonists of rat M1 muscarinic receptor (AID 628). The following applies: CHO-M1 cells, Fluo-4 calcium, ACh EC80 antagonist mode; at 10 µM; active compounds read low.
In the case of `Oc1ccc(Cl)cc1/C=N/c1nc2ccccc2[nH]1`, the B-score was 0.265 (inactive). Then `O=S(=O)(c1cccc(-c2nnc(SC(F)F)n2-c2ccccc2)c1)N1CCCCC1`, with 0.56 (inactive). For `COc1cc(Cl)c(C)cc1NC(=O)CSc1nnc(-c2ccco2)n1CC(C)C` the value was -3.28 (active); for `O=C(c1ccccc1)c1ccc(OC(=O)N2CCCC2)cc1`, -0.578 (inactive). As to `Cc1ccc(OCC(O)CN2CCN(CC(O)COc3ccc(C)cc3Cl)CC2)c(Cl)c1` (stereo not given), the B-score is 0.987 (inactive). Then `CC1(C)CC(=O)C=C(NCCCNC2CCCCC2)C1`, with -0.705 (inactive). With `Cn1cccc1C(=O)NC(=O)COC(=O)Cc1coc2ccc3ccccc3c12`, the B-score is -0.0274 (inactive). Turning to `CCN1C(=O)c2cccc3c(N)ccc1c23`, the B-score was -0.102 (inactive). For `Cc1cc2cc(CN(Cc3cccs3)Cc3nnnn3CC3CCCO3)c(=O)[nH]c2cc1C` (stereo not given) the value was -0.714 (inactive). Then `COc1ccc(-n2nnnc2SCC(=O)c2ccc(OC)c(OC)c2)cc1`, with -0.785 (inactive); and `CCCCNC(=O)CSc1nnc(-c2ccco2)n1C`, with -0.326 (inactive); and `O=C(CCn1c(=O)[nH]c2ccccc2c1=O)NCCCN1CCN(c2cccc(Cl)c2)CC1`, with -1.14 (inactive). As for `N#CCCN1CCN(S(=O)(=O)c2ccc(S(=O)(=O)N3CCCC3)cc2)CC1`, the B-score is -0.0175 (inactive). For `C=CCNC(=O)C12CC3CC(C1)CC(C(=O)NCC=C)(C3)C2` the value was 0.561 (inactive). As to `COc1ccc(S(=O)(=O)Nc2c(C)n(C)n(-c3ccccc3)c2=O)cc1`, the B-score was 2.26 (active). In the case of `O=C1CCCN1CCCNc1ncnc2c1[nH]c1ccccc12`, the B-score is -0.26 (inactive). For `COc1ccc(CSc2nc(N3CCOCC3)c3c(c2C#N)CC(C)(C)OC3)cc1` the value was 0.045 (inactive). `CCOc1cccc(C(=O)Nc2cccnc2)c1`: the B-score is 1.02 (inactive).

For the compound `CN(C)CCNC(=O)C(C(=O)c1ccccc1)n1ccccc1=O` (stereo not given), the B-score was 0.0113 (inactive). For `O=C(Nc1ccncc1)c1cc2ccccc2o1` the value was 1.08 (inactive). For `CCOC(=O)C(CC)Sc1ncnc2c1nnn2-c1ccc(F)cc1` (stereo not given) the value was 0.284 (inactive); for `CCC/C(O)=C1\C(=O)CC(C)(C)CC1=Nc1ccccc1OC`, -1.93 (active). Then `COc1ccccc1N1CCN(Cc2ccc(OC)c3ccccc23)CC1`, with 0.229 (inactive).

For `O=c1/c(=C/c2ccc(CNS(=O)(=O)c3ccccc3)o2)sc2n1CCN=2`, the B-score is -1.07 (inactive).

For `CC(=O)N1C(=O)C2(Nc3ccccc3N2)c2ccccc21`, the B-score is -0.00551 (inactive). For `COCCn1c(CN(Cc2ccccc2)Cc2ccccc2)nc2c1c(=O)n(C)c(=O)n2C` the value was 0.00241 (inactive).

Consider `O=c1c2c(nc3n1CCCCC3)sc1c(O)cccc12`, for which the B-score was -0.992 (inactive). For `CCc1nnc(NC(=O)CCC(=O)O)s1`, the B-score is 0.852 (inactive). Then `COc1cccc(OCC(O)CN2CCN(CCO)CC2)c1` (stereo not given), with -0.234 (inactive); and `O=S(=O)(c1ccc2ccccc2c1)N1CCN(S(=O)(=O)N2CCOCC2)CC1`, with 1.15 (inactive). Take `C[C@H](NC(=O)OC(C)(C)C)c1nnc(SCC(=O)Nc2ccc(Br)cc2)o1`: the B-score is 0.0617 (inactive). In the case of `Clc1ccc(Nc2nc(-c3cccs3)cs2)nc1`, the B-score is -1.85 (inactive). Then `O=C(NCCc1ccc2c(c1)OCCO2)c1cc2ccccc2o1`, with -3.3 (active); and `Cc1cc(NC(=O)COn2nnc3ccccc32)no1`, with -0.00408 (inactive); and `CCN1C(=O)/C(=C\N2CCN(c3cccc(Cl)c3)CC2)SC1=S`, with 0.609 (inactive). Then `CCOC(=O)C1CCN(C(=O)Nc2ccc(Cl)cc2)CC1`, with -0.00301 (inactive); and `COc1cc(C2C(C(=O)Nc3ccccc3OC)=C(C)Nc3ncnn32)ccc1O` (stereo not given), with -0.653 (inactive); and `O=C(CSc1nnc2scc(-c3ccc(F)cc3)n12)NCc1ccco1`, with -0.509 (inactive). Then `O=C(Nc1cccnc1)c1noc2c1CCCCC2`, with 2.01 (active).

Regarding `N#CC(C(=O)c1ccc(S(=O)(=O)N2CCCCCC2)cc1)c1nc2ccccc2[nH]1` (stereo not given), the B-score is -4.04 (active). Consider `O=C(NCCCCO)C(F)(F)C(F)(F)C(F)(F)C(=O)NCCCCO`, for which the B-score was 0.234 (inactive). For `O=C(O)c1ccc(NS(=O)(=O)c2cccc3nsnc23)cc1` the value was 1.18 (inactive); for `O=C(CN1C(=O)CSc2ncccc21)N1CCOCC1`, -0.0388 (inactive); for `O=C(c1ccc(S(=O)(=O)N2CCOCC2)cc1)N1CCN(c2ccccc2)CC1`, -2.93 (active). As for `CCCN1CCN(C(=O)Cn2ncc3ccccc32)CC1`, the B-score is -0.673 (inactive). For `CCN1C(=O)/C(=C\N2CCN(c3ccccc3)CC2)SC1=S` the value was 0.399 (inactive); for `CCN(CCCCOC(=O)c1ccc(OC)c(OC)c1)C(C)Cc1ccc(OC)cc1` (stereo not given), -14.7 (active); for `Cn1c(=O)c2c(nc(OCc3cccnc3)n2Cc2ccccc2)n(C)c1=O`, -0.0901 (inactive). For `CC(C)c1nnc(NC(=O)C2CCCN2S(=O)(=O)c2ccc(Cl)cc2)s1` (stereo not given) the value was 0.566 (inactive); for `Cc1ccc2nc(NC3=NCN(CCc4ccccc4)CN3)nc(C)c2c1`, -5.98 (active); for `COc1ccc(CNC(=O)c2cc3c(=O)n4ccccc4nc3n(CC3CCCO3)c2=N)cc1` (stereo not given), -1.29 (inactive).

With `O=C(NCCC1=CCCCC1)C1CCN(Cc2cnn(-c3ccccc3)c2-n2cccc2)CC1`, the B-score was -1.39 (inactive). For `CCC(c1nnnn1C1CCCC1)N(Cc1cccs1)Cc1cc2cccc(C)c2[nH]c1=O` (stereo not given) the value was 1.98 (active); for `O=C(Oc1cccnc1)c1cc2ccccc2oc1=O`, -1.49 (inactive). Then `Cc1cccc2cc(CN(Cc3ccc4c(c3)OCO4)Cc3nnnn3C3CCCC3)c(=O)[nH]c12`, with -0.601 (inactive); and `CC1=Nn2c(nnc2-c2ccccc2)SC1`, with -3.94 (active); and `COc1ccc(-c2nn3c(-c4ccccc4)nnc3s2)cc1OC`, with -1.59 (inactive).

Turning to `CCCN1C2=C(C(=O)CCC2)C(c2ccc(O)c(Br)c2)C2=C1CCCC2=O`, the B-score was 0.273 (inactive).

Regarding `CCOc1ccc(C(=O)Nc2ccncc2)cc1`, the B-score was 0.109 (inactive). On to `Cn1c(SCc2nc3ccccc3s2)nnc1-c1ccc2c(c1)OCO2`, for which the B-score is 0.0691 (inactive).

For `CCn1c(SCC(=O)Nc2cc(C)c(Cl)cc2OC)nnc1-c1ccco1`, the B-score was 0.0151 (inactive).

With `CCOC(=O)N1CCN(C(=O)C2CCN(S(C)(=O)=O)CC2)CC1`, the B-score is -0.427 (inactive).

For the compound `COc1ccc(F)cc1S(=O)(=O)Nc1ccc2c(c1)OCO2`, the B-score is 0.86 (inactive). With `Cc1[nH]c2ccccc2c1C(=O)CSCC(=O)O`, the B-score is -0.627 (inactive). For `OC(COc1ccc2ccccc2c1)CN1CCOCC1` (stereo not given), the B-score was -0.165 (inactive). Then `c1ccc2c(c1)OCC(CNc1ncnc3nc[nH]c13)O2` (stereo not given), with -5.49 (active).

As for `Cc1nc(SCC(=O)Nc2cc(C)on2)c2c3c(sc2n1)CCCC3`, the B-score was -0.235 (inactive). Then `CCN1C(=O)/C(=C2\SC(N3CCCCC3)=NC2=O)c2ccccc21`, with -3.91 (active); and `COc1cc(-c2nn3c(-c4cccc(C)c4)nnc3s2)cc(OC)c1OC`, with 0.799 (inactive); and `CCOc1ccc(N(CC(=O)OC)S(=O)(=O)c2c(C)noc2C)cc1`, with 0.515 (inactive). Take `Cn1c(=O)cc(OCCCC(=O)N2CCN(c3ccccn3)CC2)c2ccccc21`: the B-score is -0.727 (inactive). Then `Nc1ccc(-n2nncc2-c2ccco2)cc1`, with 0.0134 (inactive). Then `O=C(NCc1ccc(Cl)cc1)c1cc2c(nc3sccn32)s1`, with -0.593 (inactive); and `Cc1cc(NCc2ccco2)n2c(nc3ccccc32)c1C#N`, with 0.838 (inactive). For `FC(F)(F)c1cccc(Nc2ncnc3ccccc23)c1`, the B-score was 0.376 (inactive). Then `c1ccc(-c2nnc3n2NC(c2ccc4c(c2)OCO4)S3)cc1` (stereo not given), with -0.212 (inactive); and `Cc1ccc(-c2nn(-c3ccccc3)cc2CN(Cc2ccccc2)C(=O)CCC(=O)O)o1`, with -0.258 (inactive); and `CN1CCN(CC(=O)Nc2sc3c(c2C#N)CCC(C(C)(C)C)C3)CC1` (stereo not given), with -2.38 (active). As for `CCOC(=O)Nc1ccc2c(c1)N(C(=O)CN1CCN3CCCC3C1)c1ccccc1CC2` (stereo not given), the B-score was -4.22 (active). For `Cc1cc(NC(=O)CCC2COc3ccccc3O2)no1` (stereo not given) the value was -0.711 (inactive). Take `COC(=O)c1sc(NC(=O)c2ccc(OC)cc2OC)nc1C`: the B-score is 0.124 (inactive). Then `CCN1CCN(c2c(Cl)cccc2NC(=O)c2ccc(Br)o2)CC1`, with -6.97 (active); and `Cc1c(CN2CCC(C)CC2)c(=O)n(-c2ccccc2)n1C`, with 0.549 (inactive). Consider `Cc1ccc(Cn2c(NC(=O)c3ccco3)nc3ccccc32)cc1`, for which the B-score is 0.141 (inactive). Then `CC(=NC1CCN(Cc2ccccc2)CC1)c1c(O)[nH]c(=O)[nH]c1=O`, with -1.22 (inactive).

Turning to `CCc1ccc2oc(=O)cc(CN3CCCCC3C)c2c1` (stereo not given), the B-score is -0.803 (inactive).

As to `N=c1c2c3c(sc2ncn1N)CCCCC3`, the B-score is 1.08 (inactive). Then `CCCc1[nH]nc2c1C(c1c(C)nn(-c3ccccc3)c1Cl)C(C#N)=C(N)O2` (stereo not given), with -0.557 (inactive); and `COc1cc(C(=O)Nc2oc(-c3ccccc3)c(-c3ccccc3)c2C#N)cc(OC)c1OC`, with -0.934 (inactive); and `Cn1c(CCN2CCCCCC2)nc2cc(NC(=O)Nc3ccccc3)ccc21`, with -12.1 (active).
